Inconclusive results are not listed. Activity calls are given as the source filed them. The calls were made as follows: active = hit-call score of the fitted dose curve at least 0.9, where 1 is the maximum; inconclusive = response in the unintended direction; inactive = score below 0.9.
Biological target: Glucocorticoid receptor (Homo sapiens) (UniProt P04150)
Experiment: ATG_GR_TRANS: Attagene TRANS-FACTORIAL HepG2 Assay for human Glucocorticoid Receptor (GR) (AID 2282978);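 also: activators score as hits since higher reporter transcript over DMSO is fitted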
Settings: HepG2 Attagene TRANS GR reporter, mRNA transcription
Procedure: ATG_TRANS is a cell-based, multiplexed-readout assay that uses HepG2, a human liver cell line, with measurements taken at 24 hours after chemical dosing in a 24-well plate.ATG_GR_TRANS is one of 30 assay component(s) measured or calculated from the ATG_TRANS assay. It is designed to make measurements of mRNA induction, a form of inducible reporter, as detected with fluorescence intensity signals by Reverse transcription polymerase chain reaction (RT-PCR) and Capillary electrophoresis technology.Data from the assay component ATG_GR_TRANS was analyzed into 1 assay endpoint. This assay endpoint, ATG_GR_TRANS, was analyzed in the positive analysis fitting direction relative to DMSO as the negative control and baseline of activity. Using a type of inducible reporter, measures of mRNA for gain-of-signal activity can be used to understand the reporter gene at the transcription factor-level as they relate to the gene NR3C1. Furthermore, this assay endpoint can be referred to as a primary readout, because this assay has produced multiple assay endpoints where this one serves a reporter gene function. To generalize the intended target to other relatable targets, this assay endpoint is annotated to the nuclear receptor intended target family, where the subfamily is steroidal.
Human liver HepG2 cells are transiently transfected with multiple reporter transcription units (MRTUs) in 6-well plates using FuGene 6 reagent (Roche; 3 ml FuGene/1 mg DNA). The MRTU constructs are regulated by a cis-regulating element (promoter). […] A major difference between the CIS and TRANS system is that in CIS activities of endogenous TFs are measured, whereas the TRANS assay evaluates changes in activities of exogenous, chimeric NR-Gal4 proteins. […] At the end of 24 hour incubation, total RNA was isolated using TriZol reagent (Invitrogen). The isolated RNA is then reverse-transcribed using oligo(dT) primer and Mo-MLV reverse transcriptase (Invitrogen) with DNAse I (Ambion) treatment for 30 min. The one-tenth of the produced cDNA was amplified by PCR using Taq DNA polymerase (Invitrogen) and two reporter sequence-specific primers. The PCR products were fluorescently labeled by primer extension with 6-arboxyfluorescein (6-FAM) 5'-labeled reporter sequence-specific primer (2 min at 95 C, 20 s at 68 C and 10 min at 72 C) and these products were digested with 5U of HpaI (New England Biolabs) for 2h at 37 C. The fragments were purified using Qiaquick PCR columns (Qiagen), analyzed on an ABI 3130xL genetic analyzer (Applied Biosystems) with peak positions identified by using a set of X-rhodamine (ROX)-labeled MapMarker1000 molecular weight standards (BioVentures). The raw capillary electrophoresis data was processed using Attagraph software (Attagene).

Glucocorticoid receptor (Homo sapiens), sequence (P04150 whole entry, looked up): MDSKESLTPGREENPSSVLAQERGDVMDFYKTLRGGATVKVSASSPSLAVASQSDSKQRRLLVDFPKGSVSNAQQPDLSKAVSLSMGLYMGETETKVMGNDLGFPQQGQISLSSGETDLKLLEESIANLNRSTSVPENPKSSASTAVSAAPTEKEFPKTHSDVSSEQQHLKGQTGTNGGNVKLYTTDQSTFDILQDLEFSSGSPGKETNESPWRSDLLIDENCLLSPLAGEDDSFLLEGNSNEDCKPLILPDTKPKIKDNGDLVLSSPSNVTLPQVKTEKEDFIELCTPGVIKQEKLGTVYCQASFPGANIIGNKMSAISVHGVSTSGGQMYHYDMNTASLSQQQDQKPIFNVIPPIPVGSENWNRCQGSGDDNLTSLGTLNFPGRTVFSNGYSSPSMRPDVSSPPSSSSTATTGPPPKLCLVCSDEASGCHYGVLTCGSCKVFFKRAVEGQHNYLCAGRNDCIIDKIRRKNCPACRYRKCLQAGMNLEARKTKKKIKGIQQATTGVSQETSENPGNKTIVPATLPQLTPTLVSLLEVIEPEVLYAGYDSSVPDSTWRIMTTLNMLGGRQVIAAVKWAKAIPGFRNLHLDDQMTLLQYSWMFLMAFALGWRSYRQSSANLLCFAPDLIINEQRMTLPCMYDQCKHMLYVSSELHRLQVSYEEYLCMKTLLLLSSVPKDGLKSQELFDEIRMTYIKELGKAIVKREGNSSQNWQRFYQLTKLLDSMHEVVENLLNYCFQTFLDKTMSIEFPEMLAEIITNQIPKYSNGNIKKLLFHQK

| SMILES | outcome | AC50 |
| --- | --- | --- |
| Cc1cc(Cl)ccc1O | inactive |  |
| CC1(C)[C@H](C(=O)O[C@H](C#N)c2cccc(Oc3ccccc3)c2)[C@@H]1/C=C(\Cl)C(F)(F)F | inactive |  |
| COCCl | inactive |  |
| C=CCOC(N)=O | inactive |  |
| CCN(N=O)C(N)=O | inactive |  |
| NC(=O)c1ccc(N)nc1 | inactive |  |
| O=NN1CCCCCCC1 | inactive |  |
| O=S(=O)(c1ccc(Cl)cc1)c1cc(Cl)c(Cl)cc1Cl | inactive |  |
| Cc1cc(Cl)ccc1N | inactive |  |
| O=NN1CCCCCC1 | inactive |  |
| CCOP(=S)(OCC)SCSc1cc(Cl)ccc1Cl | inactive |  |
| O=[N+]([O-])c1cc([As](=O)(O)O)ccc1O | inactive |  |
| C#CCOC(=O)/C=C(C)/C=C/CC(C)CCCC(C)C (stereo not given) | inactive |  |
| OC[P+](CO)(CO)CO | inactive |  |
| COc1nn(C(=O)NS(=O)(=O)c2ccccc2OC(F)(F)F)c(=O)n1C | inactive |  |
| CC(C)(C)c1ccccc1O | inactive |  |
| Cc1cc(Cl)ccc1OCCCC(=O)O | inactive |  |
| C=CC(Cl)CCl (stereo not given) | inactive |  |
| O=[N+]([O-])c1ccc(Cl)c([N+](=O)[O-])c1 | inactive |  |
| Nc1ccc(Br)cc1 |  | 100 µM (active) |

| SMILES | outcome | AC50 |
| --- | --- | --- |
| CC[N+](CC)(CC)CC | inactive |  |
| CC(C)CC(C)(c1ccc(O)cc1)c1ccc(O)cc1 | inactive |  |
| N#CCCC(Br)(C#N)CBr (stereo not given) | inactive |  |
| Cc1ccc(OP(=O)(Oc2ccc(C)cc2C)Oc2ccc(C)cc2C)c(C)c1 | inactive |  |
| CCOP(=S)(OCC)SCS(=O)(=O)C(C)(C)C | inactive |  |
| OC(Cc1ccccc1Cl)(Cn1cncn1)C1(Cl)CC1 (stereo not given) | inactive |  |
| Cc1cc(C(F)(C(F)(F)F)C(F)(F)F)ccc1NC(=O)c1cccc(I)c1C(=O)NC(C)(C)CS(C)(=O)=O | inactive |  |
| CCN(CC)C(=O)C(Cl)=C(C)OP(=O)(OC)OC | inactive |  |
| CN(N=O)C(N)=O | inactive |  |
| CCOP(=S)(OCC)OP(=S)(OCC)OCC | inactive |  |
| CCCCCCCCCCCCBr | inactive |  |
| CC(=O)CN(CC(C)=O)N=O | inactive |  |
| BrCCCCBr | inactive |  |
| OCC(c1ccc(Cl)cc1)c1ccc(Cl)cc1 | inactive |  |
| CC1(C)COP(Oc2ccccc2)OC1 | inactive |  |
| CN(C1CCCCC1)C1CCCCC1 | inactive |  |
| Cc1ccc2nc3sc(=O)sc3nc2c1 | inactive |  |
| CCOc1cc(C=O)ccc1O | inactive |  |
| CCCCN(CCCCO)N=O | inactive |  |
| CS(=O)(=O)c1ccc(C(=O)C2C(=O)CCCC2=O)c(Cl)c1COCC(F)(F)F | inactive |  |
